Only a selection was taken, and hits are over-represented in it overall.
CHX counter: affects cycloheximide protein synthesis inhibition readout, counter-screen. cell reporter, cycloheximide protein synthesis inhibition counterscreen. max response, %. AID 2314. actives 12% (n = 300,000); in the data active means max response mostly above about 13%, no sharp cut-off; inactive means mostly below about 14%; further: read at 38.3 µM for the half of the compounds with a filed dose
Shiga toxin inh: inhibitors of Shiga toxin in Vero cells. Vero cells, Shiga toxin protein synthesis inhibition reporter. inhibition, % at 38.7 µM. actives 9.2% (n = 290,000); in the data active means inhibition mostly above about 28%, no sharp cut-off; inactive means mostly below about 43%
Tb PYK inh: T. brucei pyruvate kinase inhibition. Q57TT1. TbPYK enzyme, Kinase-Glo Plus ATP luminescence, 45 min. Potency, µM (titrated, usually from 76.8 µM), actives largely listed as inhibitors. actives 0.12% (n = 410,000); further: nearly all actives have a fitted effect of over 50% in size
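ADP (130 uM final) triggers the TbPYK reaction after compound addition; incubation is 45 min at room temperature. Kinase-Glo Plus is then added and luminescence imaged. Normalized data are fitted to concentration-effect curves.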
Giardia FBPA inh: Giardia lamblia aldolase inhibition; actives 0.71% (n = 290,000); AID 2451; Potency, µM (highest dose often 59.6 µM), actives largely listed as inhibitors; A8B2U2; purified Giardia FBPA; further: nearly all actives have a fitted effect of over 55% in size
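Giardia FBPA (40 nM reagent) was preincubated 10 min at RT with compound (up to 57.5 uM final), then substrate plus GAPDH/TPI/NAD/arsenate coupling system with diaphorase/resazurin was added; resorufin fluorescence (525/598 nm) was read after 20 min.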
RE007 growth inh: less growth of the S. pombe RE007 Vpr strain. actives 0.21% (n = 360,000). Potency, µM (top dose mostly 92.2 µM), hits mostly inhibitors. S. pombe RE007 Vpr strain, BacTiter-Glo ATP luminescence, 24 h. AID 651644; active means well fitted falling curve with a large enough effect; inconclusive means small, poorly fitted or top-dose-only effect; inactive means no such curve, though single readings can be large or run the other way; further: nearly all actives have a fitted effect of over 50% in size
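Fission yeast RE007 carrying one integrated HIV-1 vpr copy, seeded at OD 0.01 in PMG+AL medium with 23 nL pinned compound. Grown 24 h at 30 degrees; viability read by BacTiter-Glo luminescence after 5 min.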
LmPK inhibitor: blocks Leishmania mexicana pyruvate kinase activity; Q27686; purified LmPK, Kinase-Glo ATP luminescence, 1 h; Potency, µM (highest dose often 57.5 µM), hits mostly inhibitors; actives 0.37% (n = 290,000); AID 1721
Target sequence (Q27686 whole entry, looked up): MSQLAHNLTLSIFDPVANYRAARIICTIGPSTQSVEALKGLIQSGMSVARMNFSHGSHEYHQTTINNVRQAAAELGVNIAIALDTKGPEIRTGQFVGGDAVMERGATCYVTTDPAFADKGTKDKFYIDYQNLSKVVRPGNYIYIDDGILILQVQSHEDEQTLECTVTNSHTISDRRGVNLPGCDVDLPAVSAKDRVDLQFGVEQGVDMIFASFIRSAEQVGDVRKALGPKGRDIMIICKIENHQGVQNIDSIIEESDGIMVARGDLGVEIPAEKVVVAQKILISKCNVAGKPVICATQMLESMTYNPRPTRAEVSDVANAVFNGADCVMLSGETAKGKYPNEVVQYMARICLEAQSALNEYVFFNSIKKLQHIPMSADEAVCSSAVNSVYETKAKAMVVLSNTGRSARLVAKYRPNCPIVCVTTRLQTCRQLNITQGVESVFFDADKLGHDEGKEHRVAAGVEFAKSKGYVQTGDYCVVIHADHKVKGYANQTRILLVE
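Pyruvate kinase activity monitored as ATP production (luciferase luminescence). Conditions: 0.1 nM enzyme, 0.5 mM PEP, 0.1 mM ADP, 1 h, RT; normalized against uninhibited and no-enzyme wells.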
Each line names hits and unclear results; the compound was inactive in the other large screens. Unless noted, the call rests on the fitted dose curve; in most records, active means well fitted curve in the direction sought with a large enough effect; inconclusive means small, poorly fitted or top-dose-only effect, or another doubt; inactive means no such curve, though single readings can be large; an effect the other way counts as inactive or inconclusive.

CC(C)Cc1nnc(NC(=O)c2cc([N+](=O)[O-])ccc2N2CCOCC2)s1	CHX counter 18.9, Giardia FBPA inh inconclusive
Cc1ccc(F)c(NC(=S)Nc2cccc3ccccc23)c1	CHX counter 36, Shiga toxin inh 58, Giardia FBPA inh inconclusive (no result: Tb PYK inh, RE007 growth inh)
Cc1ccc(-c2noc(C3CCCCC3)n2)cc1	Shiga toxin inh 50.0
O=C(CC1C(=O)NCCN1CC1CCCCC1)NCc1cc(F)ccc1F (configuration not stated)	none
Cc1nccc(-c2sc(-c3cccs3)nc2C)n1	CHX counter 36, Shiga toxin inh 58
Fc1ccc2nc(Nc3ccccc3)sc2c1	CHX counter 36, Shiga toxin inh 118
COC(=O)N/N=C/c1cc(C)n(-c2ccccc2)c1C	CHX counter 24, Shiga toxin inh active
CCOc1ccc(N2C(=O)CC(N)C2=O)cc1 (configuration not stated)	RE007 growth inh 7.1µM
C/C(=N\Nc1ccccn1)c1ccc(S(=O)(=O)NCc2ccco2)cc1	CHX counter 44, Shiga toxin inh 81
CCC(=O)Nc1ccc(C(=O)N/N=C/c2ccccc2[N+](=O)[O-])cc1	none
Cc1ccc(C(=O)NCCc2ccc(Cl)cc2)cc1-n1c(C)nc2cccnc21	none (no result: CHX counter, Shiga toxin inh, Giardia FBPA inh, RE007 growth inh, LmPK inhibitor)
CCn1c(-c2cc(-c3ccc(OC(C)C)cc3)nc3ccccc23)n[nH]c1=S	CHX counter 31, Giardia FBPA inh inconclusive
CCCOC(=O)c1ccc(NC(=O)c2ccoc2C)cc1	CHX counter 40.5, Shiga toxin inh 88.2, LmPK inhibitor inconclusive
O=C(Cn1nnc(-c2ccccc2F)n1)NCCc1ccccc1	none
O=c1[nH]cnc(O)c1C(c1ccc([N+](=O)[O-])cc1)c1c(O)nc[nH]c1=O	none (no result: Shiga toxin inh)
COc1ccc(CCn2c(C)cc(C(=O)COC(=O)c3ccc(NC(=O)CC#N)cc3)c2C)cc1	none (no result: Giardia FBPA inh)
CCCCOc1ccc(/C(N)=N/O)cc1	CHX counter 43.3, Shiga toxin inh 82.3
CCCn1cnc2cc(NCc3cccc(OC)c3O)ccc21	CHX counter 37, Shiga toxin inh 126
Fc1ccc2c(c1)C(c1ccncc1)=NNC(c1ccccc1)=N2	CHX counter 62, Shiga toxin inh 72
Cn1c(=N)n(CC(=O)c2ccccc2)c2ccccc21	CHX counter 23
O=C(Nc1cccc(-c2nc3ccccc3[nH]2)c1)c1c(F)cccc1F	none (no result: CHX counter, Shiga toxin inh, Giardia FBPA inh, RE007 growth inh, LmPK inhibitor)
O=C(Nc1cccc(Cl)c1)NC1CCCCC1	CHX counter 37.9, Shiga toxin inh 91.5
Cc1cs/c(=N\N=C\c2cccc([N+](=O)[O-])c2)n1Cc1ccco1	none
Cc1ccc(-c2nn3c(-c4ccccc4)nnc3o2)cc1	none (no result: CHX counter, Shiga toxin inh, Giardia FBPA inh, LmPK inhibitor)
CCN(CC)c1ccc(C(=O)n2cnc3ccccc32)cc1	CHX counter 25
COc1cccc(NC(=O)c2ccc3snnc3c2)c1	CHX counter 37.5, Shiga toxin inh 80.5, LmPK inhibitor inconclusive
BrC(=C\c1ccccc1)/C=N/n1cnnc1	CHX counter 43.0, Shiga toxin inh 30.6
O=C(Cc1cccs1)N/N=C/C=C\c1ccccc1[N+](=O)[O-]	CHX counter 33, Shiga toxin inh 85
CCOc1ccc(OCc2ccc(C(=O)Nc3ccc(Cl)cn3)o2)cc1	Shiga toxin inh 34
CC(C)NC(=O)CN1CCN(C(=O)c2ccc3oc(CCCc4ccccc4)nc3c2)CC1	CHX counter 19.6 (no result: Giardia FBPA inh)
Cc1ccc(O)c(C(=O)CC(=O)c2cccc(F)c2)c1	CHX counter 38, Shiga toxin inh 61, RE007 growth inh inconclusive
O=C1C(=O)N(CCN2CCOCC2)C(c2ccccn2)/C1=C(/O)c1ccc(F)cc1 (configuration not stated)	Tb PYK inh inconclusive, Giardia FBPA inh inconclusive
C=CCCCCCCCCC(=O)OC	none (no result: CHX counter, Shiga toxin inh, Giardia FBPA inh, RE007 growth inh, LmPK inhibitor)
COc1ccc(N=c2oc3ccccc3cc2C(=O)Nc2ccccn2)cc1OC	CHX counter 52, Shiga toxin inh 98 (no result: Tb PYK inh, RE007 growth inh)
COc1ccc(O)c(C(=O)c2cnn(-c3ccccc3)c2)c1	CHX counter 29, Shiga toxin inh 96
CCCn1cnnc1CNC(=O)[C@H]1O[C@@H](n2cnc3c(N)ncnc32)[C@H](O)[C@@H]1O	none (no result: CHX counter, Shiga toxin inh, Giardia FBPA inh, LmPK inhibitor)
O=C(CCc1nnc(CCCCc2ccccc2)o1)NCCCc1cccnc1	none
CCOC(=O)c1cnc2c(C(=O)OC)cccc2c1NCc1ccco1	none
C=CCN1C(=O)/C(=C/c2ccc3c(c2)CCCN3CCC)C(=O)NC1=S	CHX counter 11.4, Tb PYK inh inconclusive, Giardia FBPA inh inconclusive
c1ccc(NC2=Nc3ccccc3CS2)cc1	CHX counter 31, Shiga toxin inh 99
CC1CCN(C(=O)CCCOc2ccc(Cl)cc2)CC1	CHX counter 33, Shiga toxin inh 55
Cc1ccc(Cl)cc1NC(=O)Cn1nnc2sc3c(c2c1=O)CCC(C(C)(C)C)C3 (configuration not stated)	none (no result: CHX counter, Shiga toxin inh, Giardia FBPA inh, RE007 growth inh, LmPK inhibitor)
O=S1(=O)c2ccccc2N(Cc2ccccc2F)c2ccccc21	none (no result: CHX counter, Shiga toxin inh, Giardia FBPA inh, RE007 growth inh, LmPK inhibitor)
CCOc1ccc(CCNC(=O)CCn2ccc3cc(S(=O)(=O)N4CCCC4)ccc32)cc1	none
COc1cc(SC)ccc1C(=O)Nc1ncc(Cl)cc1Cl	CHX counter 35, Shiga toxin inh 79
CC(=O)N1CCN(c2ccc(NCc3ccc(C)s3)cc2)CC1	Giardia FBPA inh inconclusive
CC(=O)N1N=C(c2cccc(Cl)c2)OC1c1cccc([N+](=O)[O-])c1 (configuration not stated)	none
O=c1c2ccccc2sc2ccccc12	none (no result: CHX counter, Shiga toxin inh, Giardia FBPA inh, LmPK inhibitor)
CCOC(=O)c1ccc(NS(C)(=O)=O)cc1	none
O=C(O)c1cc(-c2cccc3ccccc23)nc2ccccc12	none
COc1ccc(C2=NN(CC(=O)Nc3ccccc3C)C(=O)CC2)cc1	CHX counter 12
Cn1c(Nc2ccc(F)cc2)nc2ccccc21	none
Oc1[nH]c2ccc(Br)cc2c1N=NC(=S)NCC1CCCO1 (configuration not stated)	none
CCCn1c(=O)c(C(=O)Nc2ccccc2C)c(O)c2ccccc21	CHX counter 14, Giardia FBPA inh inconclusive (no result: Shiga toxin inh)
COc1cc(/C=C(\C#N)C(=O)Nc2cccc(C(=O)O)c2)ccc1OCc1ccc(C)cc1	CHX counter 26, Shiga toxin inh 74
COc1ccc(/C(N)=N/OC(=O)CC2CCCCC2)cc1OC	CHX counter 50, Shiga toxin inh 55 (no result: Giardia FBPA inh)
CSc1ccc(CCNC(=O)c2ccc3c(c2)nc2n3CCCCC2)cc1	none (no result: CHX counter, Shiga toxin inh, Giardia FBPA inh, RE007 growth inh, LmPK inhibitor)
